Compound activity as filed in PubChem.
Shown are actives, neighbours in structure and some others; about 2.4% of the full set was active somewhere.
ANO1 block = inhibitors of mouse TMEM16A calcium-activated chloride channel. Q8BHY3. HEK293 TMEM16A/YFP iodide influx fluorescence, ionomycin. normalized B-score (activity score, 25-100; higher = stronger inhibition) at 10 µM. 1.2% of 310,000 active. AID 588511;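 active = ratio plate-corrected score three or more library SD toward inhibition, starting fluorescence score within five deviations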;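 also: score derived from kinetic fluorescence span divided by baseline fluorescence per well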
Target sequence (Q8BHY3 whole entry, looked up): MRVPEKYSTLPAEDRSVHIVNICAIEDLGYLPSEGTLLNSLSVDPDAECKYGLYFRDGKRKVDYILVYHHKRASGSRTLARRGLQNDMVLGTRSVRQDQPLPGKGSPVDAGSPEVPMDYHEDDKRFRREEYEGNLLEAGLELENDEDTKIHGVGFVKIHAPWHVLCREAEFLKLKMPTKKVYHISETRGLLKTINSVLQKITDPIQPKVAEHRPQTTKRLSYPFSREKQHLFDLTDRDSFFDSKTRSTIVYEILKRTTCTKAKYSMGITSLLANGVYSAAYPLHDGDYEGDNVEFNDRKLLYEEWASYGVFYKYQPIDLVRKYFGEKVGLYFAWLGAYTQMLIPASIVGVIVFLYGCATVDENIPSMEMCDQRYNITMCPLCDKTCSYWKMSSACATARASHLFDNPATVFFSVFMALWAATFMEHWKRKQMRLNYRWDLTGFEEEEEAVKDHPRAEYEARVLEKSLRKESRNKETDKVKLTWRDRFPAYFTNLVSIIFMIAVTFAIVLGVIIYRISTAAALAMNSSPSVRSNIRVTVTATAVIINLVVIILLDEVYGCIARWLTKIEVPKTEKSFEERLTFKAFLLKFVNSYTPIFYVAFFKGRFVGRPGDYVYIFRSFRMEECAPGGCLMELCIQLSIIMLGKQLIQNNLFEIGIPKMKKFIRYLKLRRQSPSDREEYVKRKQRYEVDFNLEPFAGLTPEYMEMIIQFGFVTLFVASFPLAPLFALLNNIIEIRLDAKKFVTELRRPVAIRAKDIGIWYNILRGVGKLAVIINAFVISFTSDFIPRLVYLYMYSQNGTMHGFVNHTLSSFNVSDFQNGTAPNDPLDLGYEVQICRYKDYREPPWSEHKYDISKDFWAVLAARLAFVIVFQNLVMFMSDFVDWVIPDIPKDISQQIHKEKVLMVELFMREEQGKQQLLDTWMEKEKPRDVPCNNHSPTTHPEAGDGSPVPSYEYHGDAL
TMEM16A act = mouse TMEM16A channel activation, primary screen; 0.3% of 340,000 active; HEK293 TMEM16A/YFP-H148Q/I152L, iodide quench fluorescence; stronger effect = lower value; B-score at 10 µM; Q8BHY3;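 active = fluorescence-ratio B-score plate-corrected deviation score at least 3 library SD below zero, with starting fluorescence score within 5 deviations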;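 also: channel opened by trigger with iodide after compound preincubation; score built on the fluorescence ratio of max minus min over baseline; more negative score means more quench and so TMEM16A activation or potentiation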
CRFBP-R2 agonist = agonists of human CRF-binding protein/CRF-R2 receptor complex | AID 588473 | HEK293 CRF-R2/CRF-BP, calcium dye fluorescence (FLIPR); percent of saturating CRF peptide response | activation, % at 13.2 µM | 0.46% of 350,000 active;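 active = activation of at least 50%, plus an integration ratio under a set limit after plate pattern correction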
cardiac RTF act = increases calcium sensitivity of human cardiac regulated thin filaments; P19429+P45379; IANBD-labeled TnC RTF fluorescence at EC20 calcium; 0% EC20 calcium, 100% full calcium; activation, % at 7.2 µM; 0.24% of 340,000 active;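 active = activation above the mean over all tested compounds plus 3 SD, cut at about 30% in these data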;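 also: rise in fluorescence read as greater calcium sensitivity of cardiac thin filaments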
CRFR2-BP antag = blocks CRF-induced signaling of the CRF-BP/CRF-R2 complex | AID 588475 | HEK293 CRF-R2/CRF-BP, CRF-induced calcium fluorescence | 0.59% of 350,000 active | inhibition, % at 11.8 µM;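 active = inhibition of the ligand-induced calcium signal above about 50% at the single tested concentration, limit read from the data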
RTF Ca sens inh = cardiac RTF calcium desensitization; AID 493244; P19429+P45379; IANBD-labeled cardiac RTF, Ca2+ fluorescence; inhibition, % at 7.15 µM; 0.12% of 340,000 active;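 active = inhibition above the mean inhibition of all tested compounds plus 3 SD, cut at about 17% in these data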;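 also: assay run at fixed EC70 calcium of 1.6 mM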
A number is an active result; 0 = inactive; - = no result given.

SMILES	ANO1 block	TMEM16A act	CRFBP-R2 agonist	cardiac RTF act	CRFR2-BP antag	RTF Ca sens inh
O=C(NCCN1CCOCC1)c1cccc2c1C(=O)c1ccc(N3CCCC3)cc1S2(=O)=O	-	0	0	0	0	0
COc1ccc(OC)c(/C=C2\SC(=S)N(NS(=O)(=O)c3ccc(C)cc3)C2=O)c1	0	0	0	0	0	0
CCCOC(=O)c1ccc(NC(=O)/C=C/c2cccs2)cc1	25	0	0	0	0	0
CCOC(=O)C1(CCCCCCOc2ccc(Cl)cc2)CO1 (stereo not drawn)	25	-	-	-	-	-
COc1cccc(N2CCN(CC(=O)NC(=O)NC3CCCCC3)CC2)c1	-	0	0	0	0	0
COC(=O)c1c(NC(=O)CC2Nc3ccccc3NC2=O)sc(C)c1C (stereo not drawn)	0	0	0	0	53	0
CC(C)(C)OC(=O)CC[C@@H](C(=O)NCCCCCCCCCCC(=O)N1CCN(C(=O)OC(C)(C)C)CC1)n1cc(CCCCCNC(=O)OC(C)(C)C)nn1	0	0	0	0	0	0
CCn1c(=O)c(=O)[nH]c2c(=O)oc3ccc(S(=O)(=O)Nc4ccccc4)cc3c21	0	0	0	0	0	0
CC1(C)CC(=O)C(CC(=O)c2ccccc2)=C(NN=C(N)N)C1	-	-	0	-	0	-
COC(=O)c1ccccc1NC(=O)CN(CCc1ccccc1)S(C)(=O)=O	0	0	0	0	0	0
CCC(=O)N1CCN(c2ccc(NC(=O)c3cc4ccccc4o3)cc2Cl)CC1	100	0	0	0	0	0
COC(=O)c1sc(NC(=S)NC(=O)c2ccc(F)cc2)nc1C	0	-	-	-	-	-
Oc1cc2c(cc1O)C1c3ccc(O)c(O)c3OCC1(O)C2 (stereo not drawn)	0	-12	0	0	0	0
COc1ccc(-c2csc(NC(=O)c3ccc(OCC(=O)N4CCOCC4)c(OC)c3)n2)cc1	100	0	0	0	0	0
CC(C)N(CCn1c(=S)[nH]c2ccccc2c1=O)C(C)C	0	0	50	0	0	0
COc1ccc(C/C(O)=C(\C#N)c2nc3ccccc3s2)cc1	100	0	0	0	0	0
COCCN(CCOC)Cc1c(O)ccc2c1O/C(=C\c1ccc(C)o1)C2=O	0	0	0	146.8	0	0
O=C(c1ccc(C#CC2(O)CCCCC2)cc1)N1CCN(C(c2ccccc2)c2ccccc2)CC1	0	0	0	0	0	0
NC(=O)NC(=O)CN1c2cccc3cccc(c23)S1(=O)=O	0	-6.9	0	0	0	0
CCc1ccc(CN(C)C(=O)CCc2nc3ccccc3n(-c3ccc(OC)cc3)c2=O)cc1	100	0	0	0	0	0
O=C(CSc1ccc2nnc(CCNC(=O)c3ccc(F)cc3)n2n1)NCc1ccco1	0	0	0	0	0	0
Cc1ccc(C(=O)NNC(=S)NC(=O)c2ccco2)cc1	0	0	97	0	0	0
CC(=O)c1ccc(NC(=S)NC(C)c2ccc(Cl)cc2Cl)cc1 (stereo not drawn)	100	0	0	0	0	0
O=C1C(Cl)=C(NCCCO)C(=O)c2ccccc21	0	0	0	0	0	0
Cc1cc(OCC(=O)Nc2nccs2)c2c(C)cc(=O)oc2c1	0	0	0	0	0	0
SMILES	ANO1 block	TMEM16A act	CRFBP-R2 agonist	cardiac RTF act	CRFR2-BP antag	RTF Ca sens inh
Cc1ccn2c(CNCC3COCCO3)c(C(=O)N3CCCCCC3)nc2c1 (stereo not drawn)	0	0	0	0	0	0
COc1ccc(NC(=O)c2cc(Br)c(Br)s2)cn1	0	0	0	0	0	0
CCOc1ccc(NC(=O)c2ccc(-n3cccn3)nc2)cc1	0	0	0	0	0	0
Cc1cc(C(c2ccc(O)cc2)c2cc(C)c(O)cc2C)c(C)cc1O	0	0	69.0	0	0	0
CC(C)(C)OC(=O)NCCCCCc1cn([C@@H](CO)C(=O)NCCCCCCCCCCC(=O)N2CCN(C(=O)OC(C)(C)C)CC2)nn1	100	0	0	0	0	0
CCOc1ccc(-c2nn(-c3ccccc3)cc2/C=C2\SC(=S)N(C3CCS(=O)(=O)C3)C2=O)cc1 (stereo not drawn)	0	0	115.3	0	0	0
Nc1c(C(=O)c2ccccc2)sc2nsc(SCCN3CCOCC3)c12	0	0	69	-	0	-
CC(C)OC(=O)CSc1nnc(-c2cnccn2)n1C	0	-5.8	0	0	0	0
